# Bioassay records deposited in PubChem by National Center for Advancing Translational Sciences (NCATS).
# Sampled rows, rich in hits. Any-hit rate of the full collection: about 19%.
# HT1080-NT tox = kills 2HG-producing HT-1080-NT fibrosarcoma cells | HT-1080-NT fibrosarcoma viability, CellTiter-Glo ATP luminescence, 48 h | Potency, µM (doses to about 46.1 µM), for inactives: top-dose activity, negative = less viability, most hits filed as cytotoxic | 360,000 tested, 1.6% active | AID 686970;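 further: NT is the 2HG producing partner of a matched IDH1 knockdown line; 0% = DMSO-treated cells and -100% = media-only wells without cells; nearly all actives have a fitted effect of over 55% in size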
#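 Fibrosarcoma NT cells, 750 per well in 5% FBS RPMI, were exposed to compound for 48 hours. Viability: CellTiter-Glo luminescence.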
# DT40 TDP1 CPT = growth inhibition of DT40 Tdp1-/-;hTDP1 cells with camptothecin (screen for TDP1 inhibitors); chicken DT40 Tdp1-/-;hTDP1 cells + 20 nM CPT, ATP luminescence, 48 h; Potency, µM (series often up to 46.2 µM), without a hit: at the highest dose activity change, negative = growth inhibition, most hits filed as inhibitors; 420,000 tested, 12% active; AID 686979; further: nearly all actives have a fitted effect of over 55% in size
#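 Cell growth measured by CellTiter-Glo luminescence after a minimum 48 h, 37 C compound exposure with 20 nM CPT in Tdp1-knockout DT40 cells stably expressing hTDP1, seeded 400/well; qHTS titration format.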
# HT1080 IDH1KD tx = HT-1080 IDH1 knockdown cell toxicity (counter line). HT-1080 IDH1 knockdown viability, ATP luminescence, 48 h. Potency, µM (titrated, usually from 46.1 µM), without a hit: top-dose activity, negative = toxicity, usual class: cytotoxic. 360,000 tested, 2% active;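 further: 0% = DMSO wells and -100% = cell-free medium wells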
#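 IDH1KD HT-1080 cells, 750/well, RPMI + 5% FBS; compound pinned after 2 h settling; 48 h, 37 °C; CellTiter-Glo luminescence; % activity normalised to DMSO and no-cell wells; curves fitted, classed by r2 and efficacy.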
# DT40 TDP1 no CPT = qHTS for Inhibitors of human tyrosyl-DNA phosphodiesterase 1 (TDP1): qHTS in cells in absence of CPT | DT40 Tdp1-/- hTDP1 cells, no CPT, ATP luminescence, 48 h | Potency, µM (series often up to 46.2 µM), for the others: at the highest dose activity change, negative = growth inhibition, actives largely listed as inhibitors | 420,000 tested, 15% active | AID 686978, 2013; further: nearly all actives have a fitted effect of over 55% in size
#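 Seeded 400 DT40-hTDP1 cells/well (vehicle DMSO, no 20 nM CPT); pinned compounds; ≥48 hr at 37 °C; CellTiter-Glo luminescence as viability measure.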
# KB-3-1 tox = KB-3-1 parental cell cytotoxicity; KB-3-1 viability, CellTiter-Glo ATP luminescence, 72 h; 400,000 tested, 1.4% active; Potency, µM (titrated, usually from 46.1 µM), usual class: cytotoxic; further: nearly all actives have a fitted effect of over 60% in size
#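 KB-3-1 parental drug-naive adenocarcinoma cells in DMEM/10% FBS, incubated 72 h at 37 C with pin-transferred compounds across a concentration series. Viability by CellTiter-Glo luminescence; concentration-response curves fitted after normalization.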
# KB-V1 MDR tox = kills drug-selected multidrug resistant KB-V1 cells. KB-V1 MDR cells viability, CellTiter-Glo, 72 h. Potency, µM (top dose mostly 46.1 µM), most hits filed as cytotoxic. 400,000 tested, 3.4% active. AID 1347076; further: nearly all actives have a fitted effect of over 60% in size
#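 Readout: CellTiter-Glo luminescence, 10 min after addition. Cells: KB-V1 MDR subline, 72 h at 37 degrees C with compound. Analysis: corrected, normalized data fitted to concentration-effect curves.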
# An asterisk follows results filed as active; i = inactive; ? = inconclusive; · = not tested or not shown; ! = not confirmed by another sample; [ ] = dose if it differs, or a comment. The call rests on the fitted dose curve; in most records, active means well fitted curve in the direction sought with a large enough effect; inconclusive means small, poorly fitted or top-dose-only effect, or another doubt; inactive means no such curve, though single readings can be large; an effect the other way counts as inactive or inconclusive. Unless noted, on the % scale 0 is the no-effect control and ±100 the full control effect; potency means the concentration at half of the fitted maximal effect.
SMILES,HT1080-NT tox,DT40 TDP1 CPT,HT1080 IDH1KD tx,DT40 TDP1 no CPT,KB-3-1 tox,KB-V1 MDR tox
COc1cc(OC)nc(Nc2nc(C(C)N)cs2)n1 (configuration not stated),16%,?,15%,?,i,i
Cc1ccccc1OCC(O)Cn1c(Br)nc2c1c(=O)[nH]c(=O)n2C (configuration not stated),-1%,13µM*,-10%,?,i,i
COc1ccc(CNC(=O)c2ccc(CS(=O)Cc3cccc(Cl)c3)o2)cc1 (configuration not stated),5%,?,0%,-23%,i,?
CCCn1c(=O)c(C)cn2nc(N)nc12,·,6%,·,-1%,·,·
Cc1nn2c(SCC(=O)c3cccs3)cc(C(C)(C)C)nc2c1-c1ccccc1,-24%,?,-22%,?,?,i
CSc1ccc(CN2CCC(C)(Oc3ccc(-n4ccnc4)cc3)C2)cc1 (configuration not stated),?,18µM*,-8%,18µM*,i,?
Cc1ccc(S(=O)(=O)N(C)CCCC(=O)Nc2ccc(F)cc2)cc1,0%,21µM*,-1%,-25%,i,i
CC(C)(C)Nc1nc(Cl)nc(N(C#N)CN2C(=O)c3ccccc3S2(=O)=O)n1,-5%,?,?,?,i,i
CCC(C)Sc1cccc(-c2nc3ccc(Cl)cn3c2NCc2ccccc2)c1 (configuration not stated),?,23µM*,?,16µM*,i,?
NC(=O)c1ccc(OCC(=O)N2CCNC2=O)cc1,8%,16%,9%,-1%,i,i
COc1ccc(CCn2c(=N)c(C(=O)NC3CCCC3)cc3c(=O)n4ccccc4nc32)cc1,-1%,4.1µM*,7%,3.3µM*,i,i
O=C1C(Cl)=C(N2CCCCCC2)C(=O)N1c1ccccc1Cl,11%,-6%,7%,11%,i,i
CCCCNCc1cc(Br)c(OCc2cccs2)c(OC)c1,?,?,21µM*,?,?,?
COc1ccccc1NC(CC(=O)c1ccccc1)C(=O)OCC(=O)c1ccc(C)c(C)c1 (configuration not stated),1%,10µM*,3%,16µM*,i,i
CCOC(=O)C1(CCCc2ccccc2)CCN(Cc2cnc(C)s2)CC1,18µM*,21µM*,?,10µM*,i,?
CC1CCN(C(=O)CN2C(=O)C(=O)N(C(C)C)C2=O)c2ccccc2S1 (configuration not stated),3%,-8%,-2%,-4%,i,?
CC(=O)c1ccc(NC(=O)CCCN2C(=O)C(c3ccccc3)Oc3cccnc32)cc1 (configuration not stated),0%,-25%,-9%,-26%,i,i
COc1cccc(NC(=O)c2oc3ccccc3c2NC(=O)C2CC2)c1,-25%,?,?,?,i,i
COc1ccc(-c2nnn(CC(=O)N(C3CCCCC3)C(C)C(=O)NC3CCCC3)n2)cc1OC (configuration not stated),7%,?,1%,?,i,2.6µM*
O=C(COC(=O)Cc1c(Cl)cccc1Cl)Nc1ccc2[nH]c(=O)[nH]c2c1,-5%,-3%,-6%,-23%,?,i
COc1ccc(OC)c(-c2csc(NC(=O)c3ccc(F)cc3)n2)c1,?,7.3µM*,?,?,?,i
Cc1cc(C)n(-c2nc(C)c(C)c(=O)n2CC(=O)Nc2ccc(OC(F)(F)F)cc2)n1,·,15µM*,·,18µM*,·,·
Cc1cc(C)n2c(Nc3ccc4c(c3)OCCO4)c(C3CC3)nc2n1,-1%,?,6%,18µM*,?,?
NC(=O)c1ccc(NC(=O)C2CC2)cc1,14%,12%,10%,19%,i,i
O=C(Nc1ccc(S(=O)(=O)N(Cc2ccccc2)c2ccccc2)cc1)c1ccc(F)cc1,·,23µM*,·,6.5µM*,?,?
SMILES,HT1080-NT tox,DT40 TDP1 CPT,HT1080 IDH1KD tx,DT40 TDP1 no CPT,KB-3-1 tox,KB-V1 MDR tox
CC(=O)N1CCN(c2ccc(NC(=O)c3cccc(Cl)c3Cl)cc2)CC1,-11%,-20%,3%,-21%,i,i
Cc1ccc(-n2c(SCC3CCCCO3)nnc2-c2ccco2)cc1 (configuration not stated),-19%,?,?,?,?,21µM*
CCN(Cc1ccncc1)Cc1ccc2c(c1)CN(C(=O)c1ccc(C)cc1)CCO2,·,8%[9.04 µM],·,?,·,·
OC1(c2ccc(OC(F)F)cc2)CSC(=Nc2cccnc2)N1Cc1ccco1 (configuration not stated),-29%,-76%,-9%,-88%,i,i
O=C(Nc1ccc(O)c2c(=O)cc(-c3cccc(Cl)c3)oc12)c1ccccc1Cl,-4%,?,3%,21µM*,i,i
O=C(Nc1ccc(-n2nncc2-c2ccccc2)cc1)c1ccccc1,·,7%,·,-25%,i,i
COc1ccc(NC2=C(C(C)=O)C(c3ccccc3)C(C(C)=O)C(C)(O)C2)cc1 (configuration not stated),-23%,-6%,-18%,-12%,?,i
O=C(O)c1ccc2c(c1)CC(c1ccccc1)OC2=O (configuration not stated),11%,7%,9%,-9%,i,i
O=C(NC(=S)Nc1ccccc1N1CCCC1)c1ccc(-c2cccc([N+](=O)[O-])c2)o1,?,?,?,?,?,16µM*
CC(=O)c1cc(F)c(N2CCN(C(=O)Cc3ccccc3)CC2)cc1C,-3%,15µM*,-5%,15µM*,i,?
CCN1C(=O)N(c2cccc3ccccc23)C(C)=CC1(C)C,3%,?,4%,23µM*,i,i
COCc1ccc(-c2c(-c3cc(OC)cc(OC)c3)oc(=O)c3cc(OC)c(OC)cc23)cc1,5%,16µM*,2%,21µM*,i,i
COCCNC(=O)c1cnn2c1NC(c1ccco1)CC2C(F)(F)F (configuration not stated),3%,-2%,-1%,1%,i,i
CCn1c(N)c(C(=O)Nc2ccccc2C(=O)OC)sc1=S,-5%,?,1%,16µM*,i,i
Cc1ccc(CSc2nnc([C@@H](N)C(C)C)o2)cc1,·,·,·,·,i,i
Cc1cc(C)cc(CC(=O)N2CCC2(C)C(=O)NS(=O)(=O)Cc2ccccc2)c1 (configuration not stated),9%,9%,6%,-8%,i,i
Cc1ccc(-n2cc(CNCCCN3CCCC3=O)c(-c3ccc(F)cc3)n2)cc1,-22%,?,0%,18µM*,i,i
COCCCn1c(C)nc2c(c1=O)c1nc3ccccc3nc1n2CCc1ccccc1,?,?,21%,16µM*,i,?
